According to PubChem BioAssay AID1347076 (National Center for Advancing Translational Sciences (NCATS), 2019):
The campaign covered roughly 400,000 compounds. About 13,000 (3.2%) were called active. About 18% were inconclusive and are not listed. The full list was thinned out, with actives kept by preference. A number with no mark means an inactive call. Calls come from the whole dose curve; as a rule, active = well fitted cell-killing curve with a large enough effect; inconclusive = small, poorly fitted or top-dose-only effect, or effect the other way; inactive = flat fitted curve, though single readings scatter.

Assay: qHTS assay for MDR1-selective chemotherapeutics: Primary screen using the drug-selected MDR subline cells KB-V1; note: nearly all actives have a fitted effect of over 60% in size
Conditions: KB-V1 MDR cells viability, CellTiter-Glo, 72 h; series mostly up to 46.1 µM; activity change, negative = cytotoxicity: at the top concentration
Text: A prime difficulty in effectively treating cancer is the development of cellular resistance to multiple structurally unrelated anticancer drugs, a phenomenon known as multidrug resistance (MDR). […] Numerous strategies to overcome P-gp-mediated MDR have been explored, including the design of drugs that evade recognition and efflux, and development of inhibitors to block efflux and restore drug accumulation. […] An alternative approach is to exploit resistance by identifying drugs that target MDR cells over the non-resistant parental cells from which they were selected. […] The development of MDR1-selective agents represents a new strategy for resolving multidrug resistance, as it remains a long-standing clinical challenge for cancer chemotherapy.
Our goal is to identify compounds that selectively kill P-gp-expressing MDR cells. We will identify MDR1-selective compounds by comparing toxicity of compounds in the screening library against parental, drug-naive (KB-3-1) adenocarcinoma cells as well as their drug-selected MDR sub-line (KB-V1). The differential toxicity of compounds against these two cell lines will be used to identify MDR1-selective compounds, whose cytotoxicity is potentiated, rather than diminished, by P-gp expression. This assay will be utilized to conduct a quantitative high-throughput screen (qHTS) in collaboration with the NIH Chemical Genomics Center to identify selective agents, and probe hits arising from the screen will be validated using secondary assays and characterized through a well-established follow-up research program. This screen was run against the entire NCGC library collection of about 400,000 compounds.
NIH Molecular Libraries Probe Production Network [MLPCN]
NIH Chemical Genomics Center [NCGC]
PI: Michael Gottesman, National Cancer Institute, NIH
Briefly, 5 microL of media containing either KB-V1 cells (columns 1-2, 4-48) are dispensed into Greiner white, treated solid-bottom 1536-well assay plates (media-only control is added to column 3). Compounds are then transferred via Kalypsys pin tool equipped with 1536-pin array (10 nL slotted pins, V&P Scientific, San Diego, CA). Following addition of compound, the plates are incubated at 37 degrees C for 72 hours. CellTiter-Glo (2.5 µL/well) is then added, and the plates are read in a ViewLux reader (Perkin-Elmer, clear luminescence filter, 1 second exposure, 1x binning) following a 10 minute incubation. All cells are dispensed in DMEM phenol-red free media containing 10% FBS.
Library plates were screened starting from the lowest and proceeding to the highest concentration. Vehicle-only plates, with DMSO being pin-transferred to columns 5-48, will be inserted uniformly at the beginning and the end of each library in order to monitor and record any shifts in the background, which can be affected by reagent dispensers or loss in enzyme activity over time. Screening data will be corrected, normalized, and concentration-effect relationships will be derived by using publicly-available NCGC, NCATS curve fitting algorithms (http://ncgc.nih.gov/pub/openhts).
% is set by controls: 0 for no effect and ±100 for the full control effect; potency is the fitted concentration of half-maximal effect.

Row | Structure (SMILES) | activity change, negative = cytotoxicity [%] | Potency
1 | CCOC(=O)C1CCCN(C(=O)c2ccc(C)c(F)c2)CC1 (centres undefined) | 2.89 | 
2 | COc1ccc(NC(=O)CSc2nc3ncccc3[nH]2)c(OC)c1 | -1.22 | 
3 | CCc1cc(=O)oc2cc(OCC(=O)N3CCCc4ccccc43)ccc12 | -23.3 | 
4 | CCNS(=O)(=O)c1ccc(CCC(=O)N2CCN(c3ccc(OC)cc3)CC2)cc1 | -7.91 | 
5 | COC(=O)C[C@H]1C=C[C@H](NC(=O)c2ccc(F)cc2)[C@@H](CO)O1 | -15 | 
6 | CCS(=O)(=O)c1ccc2oc(SCC(=O)N3c4ccccc4CC3C)nc2c1 (centres undefined) |  | 5.17 µM (active)
7 | CCCCn1c(SCC(=O)NCCc2ccc(OC)c(OC)c2)nc2c1c(=O)n(C)c(=O)n2C | 0 | 
8 | CCNS(=O)(=O)c1ccc(CCC(=O)N2CCN(c3cc(Cl)ccc3C)CC2)cc1 |  | 14.6 µM (active)
9 | CC(=O)N1Cc2cc(C(=O)NCc3cccc(F)c3)nc(-c3cccc(C4=CCCCC4)c3)c2[C@H]1CCO | -10.4 | 
10 | CCCc1nc2ccccc2n1C(C)C(=O)NC(C)(C)C (centres undefined) | -9.93 | 
11 | COC(=O)c1ccc(C2C(C(=O)Nc3ccccc3)=C(C)Nc3nc4ccccc4n32)cc1 (centres undefined) | -5.17 | 
12 | COc1cccc(Nc2nc(N)c([N+](=O)[O-])c(NCc3ccco3)n2)c1 | -1.12 | 
13 | Cc1cc(C)cc(NC(=O)CSc2ccccc2)c1 | 0 | 
14 | COc1cc(OC)c(OC)cc1/C=C1\C=Cc2ccccc21 | -1.45 | 
15 | COc1ccccc1CC1(C)C(=O)Nc2ccc(OC(F)(F)F)cc21 (centres undefined) | 22.6 | 
16 | CCCCN(CC)C(=O)c1c[nH]c2ccc(S(=O)(=O)Nc3cccc(OC)c3)cc2c1=O | 0.646 | 
17 | CCN(C(=O)Nc1cccc2ccccc12)c1ccccc1 | -1.11 | 
18 | CCN(c1ncnc2c1cnn2-c1ccc(C)cc1)C1CCCCC1 | 1.03 | 
19 | CN(C(=O)CSc1nnnn1-c1ccccc1)C1CCCCC1 | -7.24 | 
20 | Cc1ccc(-n2c(C)cc(/C=N/Nc3ccc([N+](=O)[O-])cn3)c2C)c(C)c1 | -22.1 | 
21 | O=C(NCc1nnnn1-c1ccc(Cl)cc1)c1ccc2c(c1)OCO2 | -9.69 | 
22 | CC(=O)NC1=NN(C(C)=O)C(C)(CCS(=O)(=O)c2ccc(Cl)c(Cl)c2)S1 (centres undefined) | -0.186 | 
23 | COc1ccc(-c2c(C#N)cnc(C)c2C)c(O)c1OC | 12 | 
24 | CCc1ccccc1OCCSc1nc(-c2cccs2)nc2cc(=O)[nH]n12 | -1.44 | 
25 | O=C(COc1ccccc1F)NC1CC1 | -1.57 | 

Row | Structure (SMILES) | activity change, negative = cytotoxicity [%] | Potency
26 | Cc1c(C(=O)NC2CCCCC2)oc2ccccc12 | -17.7 | 
27 | CCCn1nc(NS(=O)(=O)c2ccccc2)c2cc3cc(C)ccc3nc21 |  | 14.6 µM (active)
28 | CCOC(=O)C1CCCN(C(=O)C2CCN(S(=O)(=O)c3ccc(Cl)c(C(F)(F)F)c3)CC2)C1 (centres undefined) |  | 20.6 µM (active)
29 | CCOC(=O)N1CCN(C(=O)c2ccccc2N(Cc2ccccc2)S(=O)(=O)c2ccc(OC)cc2)CC1 |  | 20.6 µM (active)
30 | CCN(CC)C(=O)C1=C(C)N(Cc2ccccc2)C(=O)C(CC(=O)NC(c2ccccc2)c2ccccc2)C1 (centres undefined) | 5.18 | 
31 | CSCCC(NC(=O)c1ccccc1)C(=O)N1CCN(Cc2ccc(Cl)cc2)CC1 (centres undefined) |  | 18.4 µM (active)
32 | CCCCn1nnnc1C(c1ccccc1)N1CCN(c2ccccc2OC)CC1 (centres undefined) | -12.7 | 
33 | COc1ccc2c(c1)CCc1cn3ncc(C#N)c3nc1-2 |  | 1.3 µM (active)
34 | CC1(C)OC(=O)C2=C(CC(c3ccccc3)OC2CCc2ccccc2)O1 (centres undefined) | -13.9 | 
35 | CCOC(=O)c1nnn(CC(=O)Nc2cccc(F)c2)c1C(=O)OCC | 13.5 | 
36 | O=C(NCCO)c1cccc(-c2cccc3nccn23)c1 | 2.1 | 
37 | CC(NCC(=O)Nc1ccccc1C(=O)NC1CC1)c1ccccc1Cl (centres undefined) |  | 18.4 µM (active)
38 | O=C(c1ccccc1)N1N=C(c2ccccc2O)CC1c1ccc(Br)cc1 (centres undefined) | 2.17 | 
39 | COC(=O)c1cc(C(=O)OC)cc(N2C(=O)CC(N3CCN(c4ccccc4)CC3)C2=O)c1 (centres undefined) | 0.274 | 
40 | O=C1[C@H]2[C@@H](c3ccc(C(F)(F)F)cc3)N[C@]3(CCCN(Cc4ccc(Br)cc4)C3=O)[C@H]2C(=O)N1Cc1ccccc1 | -1.88 | 
41 | Cc1ccc(S(=O)(=O)N(C)C)cc1NC(=O)COC(=O)/C=C/c1cccs1 | 14.3 | 
42 | COc1ccc(NS(=O)(=O)c2ccc(C(=O)Nc3c(C)n(C)n(-c4ccccc4)c3=O)cc2)cc1 | 0 | 
43 | C[C@H](CO)N1C[C@H](C)[C@@H](CN(C)C(=O)C2CCCCC2)OCc2cnnn2CCCC1=O | 0 | 
44 | COCCn1c(C)cc(C(=O)CSc2ncnc3sc4c(c23)CCC4)c1C | -0.688 | 
45 | CCOc1ccc(CNC(=O)c2ccc3nc(CC)c(CC)nc3c2)cc1OC | 7.1 | 
46 | COc1ccc(C(=O)N2CC3(C)CC2CC(C)(C)C3)cc1OC (centres undefined) |  | 23.1 µM (active)
47 | Cc1ccn(CC(=O)N2N=C(C(F)F)CC2(O)C(F)F)n1 (centres undefined) | 13.8 | 
48 | CS(=O)(=O)c1cccc(-c2ccc3nncn3c2)c1 | -2.98 | 
49 | COc1ccc(N2CCN(C(=O)C3CCN(C(=O)c4ccccc4Cl)CC3)CC2)cc1 | -0.446 | 
